Results filed as inconclusive are left out. Entries that show only a call come without a potency. The source holds several records for some structures; these can differ, active in one and inactive in another. Calls of active or inactive are those of the source. Calls follow the shape of the dose curve; as a rule, active = well fitted cell-killing curve with a large enough effect in the repeat runs; inconclusive = weak or mixed curves, or effect the other way; inactive = flat fitted curve, though single readings scatter.
test: Caspase-3/7 induction in HepG2 cells by small molecules, qHTS cell viability counter screen (AID 1346981); conditions: CellTiter-Fluor fluorescence, 17 h; series mostly up to 92.4 µM; also: nearly all actives have a fitted effect of over 30% in size
How it was run: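 Multiplexed with the caspase-3/7 assay: HepG2 cells, 16 hr compound treatment, CellTiter-Fluor viability detection by fluorescence.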
Potency is read from the fitted curve at half-maximal effect.

| Compound | Potency |
| --- | --- |
| O=S(=O)(O)CCS | inactive |
| O=C(Oc1ccccc1)c1ccc(O)cc1 | inactive |
| CC1=CC[C@H]2C[C@@H]1C2(C)C | inactive |
| O=[N+]([O-])c1cccc(Cl)c1 | inactive |
| O=C(O)c1cc(-c2ccccc2)nc2ccccc12 | inactive |
| C=C(C)C(=O)OCCCCCCCCCCCC | inactive |
| CNC[C@H](O)[C@@H](O)[C@H](O)[C@H](O)CO | inactive |
| CCCCCCCCCC(=O)O | inactive |
| CCCCC(CC)COC(C)=O (stereo not drawn) | inactive |
| O=[N+]([O-])C(CO)(CO)CO | 4.26 µM (active) and inactive |
| CC1=C(/C=C/C(C)=C/C=C/C(C)=C/CO)C(C)(C)CCC1 | inactive |
| C=C(C#N)C(=O)OCC | inactive |
| CC(C)(CO)COC(=O)C(C)(C)CO | inactive |
